Measured values as given in the supplement of paper PMC11732987, “Enantioselective OTUD7B fragment discovery through chemoproteomics screening and high-throughput optimisation” (Communications Chemistry, 2025).

molecular target: USP14 (UniProt P54578); assay: log2 ratio of Biotin-Ahx-Ub-VS probe labelling (fragment/DMSO); higher = less target engagement (more negative = stronger competition), active = hit call of the paper (q ≤ 0.05, log2 ratio ≤ -1); settings: compound concentration: 200 uM; treatment time: 3 h
Experimental: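 Competitive ABPP in HEK293T cell lysate. Lysates were treated with each chloroacetamide fragment at 200 µM for 3 h, then with Biotin-Ahx-Ub-VS (0.5 µM, 1 h), NeutrAvidin-enriched and analysed by diaPASEF LC-MS/MS. Protein LFQ was median-normalised; average log2 ratio is fragment/DMSO from an unpaired t-test (n=3 treated, n=44 DMSO). Hits: q ≤ 0.05, log2 ratio ≤ -1, unique peptides ≥ 2.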

USP14, sequence (P54578 whole entry, the tested form may be a part): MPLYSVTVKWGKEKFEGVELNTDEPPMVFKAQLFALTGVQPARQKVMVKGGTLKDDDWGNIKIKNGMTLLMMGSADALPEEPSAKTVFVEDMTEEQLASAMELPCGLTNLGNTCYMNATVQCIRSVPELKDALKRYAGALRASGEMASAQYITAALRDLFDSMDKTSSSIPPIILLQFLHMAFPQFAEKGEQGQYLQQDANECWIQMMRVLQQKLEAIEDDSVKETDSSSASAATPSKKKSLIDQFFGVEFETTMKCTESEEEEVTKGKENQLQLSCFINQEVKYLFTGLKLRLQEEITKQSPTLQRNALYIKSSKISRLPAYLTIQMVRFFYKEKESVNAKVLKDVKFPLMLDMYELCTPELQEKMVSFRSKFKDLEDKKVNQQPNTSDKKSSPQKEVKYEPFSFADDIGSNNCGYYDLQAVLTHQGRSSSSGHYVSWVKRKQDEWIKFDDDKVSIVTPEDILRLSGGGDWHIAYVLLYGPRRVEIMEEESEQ

log2 ratio of Biotin-Ahx-Ub-VS probe labelling, inactive:
O=C(CCl)NCc1ccc(Cl)cc1 -0.109
CC(NC(=O)CCl)c1ccc2[nH]ncc2c1 (stereo not given) -0.802
Cc1ccccc1CN(C)C(=O)CCl -0.81
O=C(CCl)N1CCOC(CCc2ccccc2)C1 (stereo not given) -0.562
Cl.O=C(CCl)NC1(c2ncccn2)CCC1 0.108
Cc1nc(CC2CCN(C(=O)CCl)CC2)no1 -0.561
O=C(CCl)N1CCOC2(CCC2)C1 0.0484
O=C(CCl)N1CCC(C(=O)N2CCCC2)CC1 -0.0629
Cc1noc(C)c1CNC(=O)CCl -0.561
O=C(CCl)NCc1noc(C2CC2)n1 -0.284
CC1(NC(=O)CCl)CCS(=O)(=O)C1 (stereo not given) -0.815
O=C(CCl)N1CCCCC12CCOCC2 -0.559
O=C(CCl)N1CCC(OCc2ccccc2F)CC1 0.0975
Cl.O=C(CCl)N1CCN(Cc2ccccc2)CC1 -0.745
Cl.O=C(CCl)N1CCn2ncc(O)c2C1 -0.588
CCN1C(=O)C2CN(C(=O)CCl)CCN2C1=O (stereo not given) -0.176
O=C(CCl)NCc1cccc(N2CCCC2=O)c1 -0.0996
Cc1ccc(CC(NC(=O)CCl)c2ccccn2)cc1.Cl (stereo not given) -0.0182
Cc1nc(CN2CCN(C(=O)CCl)CC2)cs1 -0.431
CC(NC(=O)CCl)c1cc2n(n1)CCCC2.Cl (stereo not given) -0.363
Cc1nnc(C(NC(=O)CCl)c2ccccc2)n1C (stereo not given) 0.163
O=C(CCl)N1CCOC2(CCC2)CC1 -0.247
Cc1ccc(CN(C)C(=O)CCl)o1 -0.0502
COCC[C@@H](NC(=O)CCl)c1ccccc1 0.0709
COCC1C=CCCN1C(=O)CCl (stereo not given) -0.0905
O=C(CCl)N1CCC(S(=O)(=O)c2ccc(F)cc2)CC1 -0.0146
Cl.Cn1nc2c(c1CNC(=O)CCl)CCCC2 -0.00316
CN1C(=O)c2ccc(NC(=O)CCl)cc2C1=O -0.292
CN(C)C(=O)c1ccc(CNC(=O)CCl)cc1 0.0549
Cc1cccc2nc(CCNC(=O)CCl)cn12.Cl -0.259
O=C(CCl)NCc1ccc(N2CCOCC2)nc1 -0.262
O=C(CCl)Nc1cc(Cl)ccc1C(=O)O 0.0912
Cc1ccc(C)c(Oc2ccc(CNC(=O)CCl)cn2)c1.Cl -0.371
Cc1ccc(N2CCC(NC(=O)CCl)C2=O)cc1 (stereo not given) -0.0106
Cc1ccc(C(=O)NCCNC(=O)CCl)cc1 -0.414
COc1ccc(CN(C)C(=O)CCl)cc1 -0.544
O=C(CCl)NC1CCCCNC1=O (stereo not given) -0.476
O=C(CN1CCN(C(=O)CCl)CC1)Nc1cccc(F)c1 -0.0714
CCN(C(=O)CCl)C1CCS(=O)(=O)C1 (stereo not given) -0.155
Cc1ccccc1C1(CNC(=O)CCl)CCOCC1 -0.0489
